Fam108B inh = Fam108B inhibition, counter-screen for RBBP9 inhibitors. recombinant Fam108B, FP-Rh probe fluorescence polarization. inhibition, % at 9.51 µM. AID 1947. actives 0.33% (n = 300,000);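 active = inhibition above the screen mean inhibition plus 3 SD, computed separately per campaign, cut at about 18% in these data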;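 also: inhibitors lower polarization as less probe binds the enzyme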
LYPLA2 inh = blocks human lysophospholipase 2, a PME1 counter-screen | recombinant LYPLA2, FP-Rh probe fluorescence polarization | inhibition, % at 5.9 µM | O95372 | actives 0.38% (n = 320,000);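 active = inhibition above the screen-wide mean plus 3 SD, limit set per campaign, cut at about 26% in these data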;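 also: 0% = LYPLA2 with DMSO and 100% = wells lacking LYPLA2 enzyme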
PME-1 inh = PME-1 (human) inhibition. Q9Y570. recombinant PME-1, FP-Rh probe fluorescence polarization. inhibition, % at 5.9 µM. actives 0.53% (n = 320,000). AID 2130;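 active = inhibition above the campaign mean of all compounds plus 3 SD, cut at about 26% in these data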;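 also: competitive labeling of PME-1 active site by serine hydrolase directed probe; 0% = PME-1 with DMSO and 100% = wells lacking PME-1 enzyme; inhibitors block probe labeling so polarization falls and inhibition rises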
PAD4 inh = blocks human protein arginine deiminase 4. Q9UM07. recombinant PAD4, RCA probe fluorescence polarization. inhibition, % at 6.36 µM. actives 0.41% (n = 330,000). AID 485272;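 active = percent inhibition above a cutoff equal to the mean of all tested compounds plus 3 SD, cut at about 15% in these data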;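 also: 0% = PAD4 with RCA probe and DMSO and 100% = probe without PAD4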
Target sequence (Q9UM07 whole entry, looked up): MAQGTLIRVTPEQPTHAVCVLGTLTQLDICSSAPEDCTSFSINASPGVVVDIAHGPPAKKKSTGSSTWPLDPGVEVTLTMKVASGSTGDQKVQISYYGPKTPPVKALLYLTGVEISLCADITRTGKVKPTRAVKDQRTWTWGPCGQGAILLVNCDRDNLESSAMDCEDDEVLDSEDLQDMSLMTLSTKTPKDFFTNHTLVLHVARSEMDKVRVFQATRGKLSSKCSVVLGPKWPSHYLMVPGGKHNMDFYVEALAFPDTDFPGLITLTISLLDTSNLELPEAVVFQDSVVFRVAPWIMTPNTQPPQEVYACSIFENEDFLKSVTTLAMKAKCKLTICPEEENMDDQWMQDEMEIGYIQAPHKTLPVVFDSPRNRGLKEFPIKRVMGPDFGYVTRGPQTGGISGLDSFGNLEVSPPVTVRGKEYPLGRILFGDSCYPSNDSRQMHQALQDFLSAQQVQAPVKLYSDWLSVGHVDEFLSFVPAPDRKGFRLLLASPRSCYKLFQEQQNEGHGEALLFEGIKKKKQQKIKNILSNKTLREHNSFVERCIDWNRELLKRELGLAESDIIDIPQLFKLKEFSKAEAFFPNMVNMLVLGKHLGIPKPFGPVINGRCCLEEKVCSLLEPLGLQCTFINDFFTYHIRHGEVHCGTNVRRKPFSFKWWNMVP
LYPLA1 counter = blocks human lysophospholipase 1, a PME1 counter-screen. O75608. AID 2174. recombinant LYPLA1, FP-Rh probe fluorescence polarization. actives 0.16% (n = 320,000). inhibition, % at 5.9 µM;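 active = inhibition above the mean of all tested compounds plus 3 SD, set per campaign, cut at about 14% in these data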;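 also: inhibitors block serine hydrolase probe labeling of LYPLA1 so polarization falls; 0% = enzyme with DMSO and 100% = wells lacking LYPLA1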
GSTO1 inh = GSTO1 inhibition, counter-screen for RBBP9 inhibitors; P78417; recombinant GSTO1, activity-based probe fluorescence polarization; inhibition, % at 5.96 µM; actives 1.1% (n = 300,000); AID 1974;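 active = inhibition above the campaign mean inhibition plus 3 SD, cut at about 35% in these data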;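 also: 0% = GSTO1-1 with DMSO and 100% = wells lacking GSTO1-1 enzyme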
Fam108b confirm = confirmation of mouse Fam108b serine hydrolase inhibitors; recombinant Fam108b, FP-Rh probe fluorescence polarization; inhibition, % at 9.51 µM; shares compounds with Fam108B inh; AID 1978; actives 44% (n = 930);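 active = inhibition above a limit from the primary screen, the mean over all compounds plus 3 SD, cut at about 19% in these data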;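 also: 0% = median of active Fam108b wells and 100% = catalytically dead S170A mutant; inhibitors free the probe so polarization falls as inhibition rises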
Fam108b inh = mouse ABHD17B inhibition; shares compounds with Fam108B inh; recombinant Fam108b, gel-based ABPP, fluorophosphonate probe; inhibition, % at 20 µM; actives 44% (n = 260); in the data active = inhibition above about 40%
* hit, by the source's call; / = not tested or not shown. In the library only some 1.8% were active in any assay of this set; here they are far more common.

SMILES	Fam108B inh	LYPLA2 inh	PME-1 inh	PAD4 inh	LYPLA1 counter	GSTO1 inh	Fam108b confirm	others
COC(=O)c1ccc(CC(=O)c2ccc(O)cc2O)o1	0.2	-4.6	-10.3	-2.7	-6.7	11.3	/
O=c1c2c3c(sc2n(CCN2CCOCC2)c(=O)n1Cc1ccco1)CCCCC3	20.4*	6.5	-1.4	1.1	-5.0	-2.7	16.3
COc1ccc(/C=N/NC(=O)c2cc3c(OC)ccc(OC)c3[nH]2)cc1O	30.5*	14.1	39.6*	-3.1	4.9	3.9	17.2
CCOc1cccc(C(=O)Nc2ccc(N(CC)CC)cc2)c1	-0.4	-1.6	1.6	-4.2	-0.5	6.2	/
CC(=O)c1sc(N/N=C\c2cccc(Br)c2)nc1C	3.8	3.7	22.6	-2.5	6.6	1.9	/
CN(CC(=O)O)S(=O)(=O)c1cccs1	1.2	-6.1	1.3	-8.7	2.7	1.8	/
Cc1cccc(NC(=O)/C(C#N)=C/c2ccc(F)cc2)n1	37.8*	6.4	15.8	12.1	3.9	30.4	2.5
O=c1oc(-c2ccccc2Cl)nc2ccsc12	34.0*	-1.7	2.1	5.1	-5.3	-23.0	32.1*	Fam108b inh=85.0*
O=c1c2c3c(sc2n(CCN2CCCCC2)c(=O)n1Cc1ccco1)CCCCC3	21.1*	3.9	0.3	-1.1	-0.3	1.4	28.1*
Cc1cccc(N=Cc2nc(-c3ccccc3Br)oc2O)n1	/	/	/	/	/	/	/	Fam108b inh=50.0*
O=C(CCNC(=O)c1ccccc1Cl)NCCC1=CCCCC1	-2.5	1.0	-2.4	1.4	-0.2	2.9	/
CCc1ccc(S(=O)(=O)/N=C2\C=CC(=O)c3ccccc32)cc1	24.0*	-12.0	11.6	4.4	-17.2	66.8*	20.9*
CCc1c(C(=O)Nc2ccc(OC)c(Cl)c2)[nH]c(C)c1C(C)=O	19.0*	-7.2	-4.2	-3.5	-14.2	-13.8	39.5*	Fam108b inh=0.0
COc1ccc(-c2nc(-c3cccs3)c(-c3cccs3)[nH]2)cc1O	29.9*	-1.9	47.4*	-8.0	-6.9	-8.8	17.6
Brc1ccc(N/N=C(/N=Nc2nn[nH]n2)c2ccccc2)cc1	24.8*	16.7	50.5*	0.3	13.0	24.7	28.5*
CCN(CC)c1ccc(/C=C(/C#N)c2nc3ccccc3[nH]2)c(OC(C)C)c1	20.3*	-3.4	9.3	-10.1	-9.6	11.4	0.4
O=[N+]([O-])c1cc(Cl)cc(C=NNC(=S)Nc2ccc(S(=O)(=O)N3CCOCC3)cc2)c1O	/	/	/	/	/	/	/	Fam108b inh=0.0
CCOc1ccc(C(=O)NC(=S)Nc2ccc(N3CCCCC3)cc2)cc1[N+](=O)[O-]	15.8	15.9	8.6	-9.4	-2.6	5.5	/
COc1ccc(C=NNC(=O)c2ccc(O)cc2)cc1CN1CCCc2ccccc21	/	/	/	/	/	/	/	Fam108b inh=90.0*
COc1ccc(N(C(C)=O)S(=O)(=O)c2cc(OC)ccc2OC)cc1	-3.6	-1.1	-1.6	1.4	3.1	0.5	/
COc1ccc(OC)c2[nH]c(C(=O)N/N=C/c3ccccc3O)cc12	53.2*	-0.5	59.7*	-2.6	-6.6	-22.4	20.8*
COc1cc(/C=N/NC(=O)c2cc3ccccc3[nH]2)ccc1O	20.4*	1.4	36.0*	-0.9	-6.0	-9.1	18.7*
Clc1ccc(OCCn2cnc(Cl)c2Cl)cc1	-0.8	-6.2	-1.5	-5.0	-2.6	9.8	/
CC(=O)NCCn1ccc2ccccc21	22.0*	-9.1	-5.9	-3.4	-0.6	10.7	4.8
Cc1ccc(C)c(N=Cc2cc3c(cc2[N+](=O)[O-])OCO3)c1	0.1	4.7	3.3	-18.2	-2.7	19.7	/
SMILES	Fam108B inh	LYPLA2 inh	PME-1 inh	PAD4 inh	LYPLA1 counter	GSTO1 inh	Fam108b confirm	others
O=C(CCc1ccc(Oc2cc([N+](=O)[O-])cc([N+](=O)[O-])c2)cc1)NC1CCCC1	5.2	5.3	25.8	0.8	3.5	9.4	/
O=c1[nH][nH]c(=S)n1C1CCCCC1	-0.8	-0.1	0.5	-3.2	2.3	0.8	/
NS(=O)(=O)c1ccc(N=Nc2c(-c3ccccc3)[nH]n(-c3nc(-c4ccccc4)cs3)c2=O)cc1	33.2*	-3.3	13.4	4.3	2.0	22.4	1.3
COc1ccccc1OCCSc1nc(C)c(Cc2ccccc2)c(=O)[nH]1	-1.6	0.7	1.4	0.1	1.5	10.2	/
c1cc2c3c(cccc3c1)NC(c1ccc3c(c1)OCO3)N2	24.0*	-3.5	22.8	-5.5	-8.4	35.5*	4.4
COc1ccc(C(=O)Nc2c(O)ccc3ccccc23)cc1OC	6.3	-0.5	-2.4	-6.9	3.8	2.1	/
COc1ccc2[nH]c3c(N4CCc5ccccc5C4)ncnc3c2c1	18.9*	16.6	29.8*	4.1	-2.1	9.4	-5.3
O=C(Nc1ccc(Cl)cc1)c1cc2c(cc1O)[nH]c1ccccc12	24.6*	-2.8	-48.4	-2.4	-10.6	21.3	-98.2
O=C1COc2ccc(C(=O)COC(=O)c3ccccc3F)cc2N1	/	/	/	-4.7	/	/	/
Cc1nnc(N2C(=O)C(=O)/C(=C(/O)c3ccc4c(c3)OCCO4)C2c2ccc([N+](=O)[O-])cc2)s1 (configuration not stated)	0.3	-0.2	-5.2	-3.7	-4.7	1.0	/
O=C(CCc1ccccc1)N1CCN(c2ccc(F)cc2)CC1	3.7	1.3	-6.1	0.6	2.8	6.6	/
COc1ccc(/C=C2\SC(=S)N(CCC(=O)Nc3cccc(O)c3)C2=O)cc1OC	-9.4	-17.3	-15.3	-4.9	-9.3	-1.5	/
N=C1/C(=C\c2ccc(-c3cccc(C(=O)O)c3)o2)C(=O)N=C2SC=C(c3ccccc3)N12	23.6*	-5.4	2.5	-17.8	-11.7	-43.0	3.4
O=C(O)C(Cc1c[nH]c2ccccc12)NS(=O)(=O)c1cccc(Cl)c1Cl (configuration not stated)	4.5	1.0	1.9	-2.1	-4.0	7.9	/
O=C(COc1cccc2ccccc12)NCc1cccnc1	6.3	7.3	2.4	5.9	1.7	5.8	/
O=C(Nc1ccc(-c2csc(Nc3ccc(Cl)cc3)n2)cc1)c1cc([N+](=O)[O-])cc(C(F)(F)F)c1	29.4*	-9.1	8.5	0.5	-17.3	0.0	-5.2
O=C(Nc1ccc(N2CCOCC2)cc1)Nc1ccc2nc(-c3ccco3)c(-c3ccco3)nc2c1	25.6*	13.1	64.5*	0.4	-4.7	1.8	13.0
CCOc1cc(/C=C2\C(=O)N(c3nc(-c4ccc(Br)cc4)cs3)N=C2c2ccccc2)ccc1O	42.4*	-17.2	10.1	-10.2	-17.1	-47.4	42.4*	Fam108b inh=90.0*
O=C(c1sc2ccccc2c1Cl)N1CCN(CCc2ccccn2)CC1	-0.1	-1.8	12.8	0.4	-2.8	3.0	/

Assay outcomes as filed in PubChem.
